Molecules are shown by their SMILES. A number with no mark means an inactive call.

The test deals with COPS5 (UniProt Q92905). In words: log2 ratio of Biotin-Ahx-Ub-VS probe labelling (fragment/DMSO); higher = less target engagement (more negative = stronger competition), active = hit call of the paper (q ≤ 0.05, log2 ratio ≤ -1). To be noted: compound concentration: 200 uM; treatment time: 3 h. The procedure: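 Competitive ABPP in HEK293T cell lysate. Lysates were treated with each chloroacetamide fragment at 200 µM for 3 h, then with Biotin-Ahx-Ub-VS (0.5 µM, 1 h), NeutrAvidin-enriched and analysed by diaPASEF LC-MS/MS. Protein LFQ was median-normalised; average log2 ratio is fragment/DMSO from an unpaired t-test (n=3 treated, n=44 DMSO). Hits: q ≤ 0.05, log2 ratio ≤ -1, unique peptides ≥ 2.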
Chain of COPS5 (Q92905 whole entry, looked up, the tested form may be a part): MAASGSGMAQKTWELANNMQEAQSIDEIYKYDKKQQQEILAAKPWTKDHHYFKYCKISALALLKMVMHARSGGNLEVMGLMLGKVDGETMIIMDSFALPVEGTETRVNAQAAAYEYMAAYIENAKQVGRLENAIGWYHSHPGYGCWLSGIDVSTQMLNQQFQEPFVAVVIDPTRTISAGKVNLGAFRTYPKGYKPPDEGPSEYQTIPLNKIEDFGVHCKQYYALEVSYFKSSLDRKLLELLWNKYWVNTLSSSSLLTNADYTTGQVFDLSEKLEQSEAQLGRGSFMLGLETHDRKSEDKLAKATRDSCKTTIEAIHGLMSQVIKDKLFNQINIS
Take `O=C(CCl)Nc1cccc2ncccc12`: the “log2 ratio of Biotin-Ahx-Ub-VS probe labelling” value (“log2 ratio” below) was 0.251.

For `CCC1c2ccsc2CCN1C(=O)CCl` (stereo not given), the “log2 ratio” value was -0.188.

On to `Cc1nc(CN2CCCN(C(=O)CCl)CC2)no1.Cl`, for which the “log2 ratio” value was -0.0569. Then `Cc1cccc(C)c1NC(=O)CCl`, with 0.194. Then `COc1cc(Cl)c(C)cc1NC(=O)CCl`, with -0.0677. The result for `Cc1n[nH]c2c1CN(C(=O)CCl)CC2` reads 0.184. Turning to `CN(C)C(=O)c1ccc(CNC(=O)CCl)cc1`, the “log2 ratio” value is 0.0838. The result for `Cc1cc(NC(=O)CCl)n(-c2ccccc2)n1` reads -0.0499; that for `CC(=O)Nc1ccc(NC(=O)CCl)cc1`, -0.0874.

Consider `Cc1nnc(C(NC(=O)CCl)c2ccccc2)n1C` (stereo not given), for which the “log2 ratio” value is 0.37. Then `NC(=O)C1CCCN(C(=O)CCl)C1` (stereo not given), with 0.0012; and `Cl.O=C(CCl)N1CCC(Cc2nccs2)C1` (stereo not given), with 0.114. Then `COc1cccc(CN(C)C(=O)CCl)c1`, with 0.0731; and `Cl.Cn1c(CNC(=O)CCl)nc2cccnc21`, with 0.0916; and `O=C(CCl)Nc1nnc(CC(F)(F)F)o1`, with 0.149. Turning to `CC(NC(=O)CCl)c1csc(-c2ccccc2)n1.Cl` (stereo not given), the “log2 ratio” value was -0.00417. The result for `O=C(CCl)N1CCN(c2nc3ccccc3o2)CC1` reads -0.251.

On to `N#Cc1ccccc1N1CCN(C(=O)CCl)CC1`, for which the “log2 ratio” value was -0.271. The result for `CC(NC(=O)CCl)c1cnn(C2CC2)c1` (stereo not given) reads -0.244; that for `O=C(CCl)N1CCOC(CCc2ccccc2)C1` (stereo not given), -0.026. With `Cc1cccnc1NC(=O)C1CCN(C(=O)CCl)CC1.Cl`, the “log2 ratio” value was -0.025. Then `O=C(CCl)Nc1cc(Cl)ccc1-n1cncn1`, with -0.332; and `O=C(CCl)Nc1ccc2c(c1)OC(F)(F)O2`, with -0.156; and `CN(C)C(=O)c1ccc(NC(=O)CCl)cc1`, with 0.125. The result for `CC1Cc2ccccc2N1C(=O)CCl` (stereo not given) reads 0.169.

Take `O=C(CCl)N1CCOC2(CCC2)C1`: the “log2 ratio” value was 0.247.

In the case of `O=C(CCl)NCCc1ccc2c(c1)OCCO2`, the “log2 ratio” value was 0.0882. Then `O=C(CCl)N1CCOCCC1c1ccccc1` (stereo not given), with -0.0175; and `O=C(CCl)NC1CCN(C(=O)C2CCCCC2)CC1`, with -0.188; and `Cc1ncsc1CCNC(=O)CCl`, with 0.936. Then `CN(CCC(O)c1ccc(Br)cc1)C(=O)CCl` (stereo not given), with -0.266; and `CCc1c[nH]c(CNC(=O)CCl)n1.Cl`, with -0.182. The result for `CC(c1ccccc1)N(C)C(=O)CCl` (stereo not given) reads 0.082; that for `O=C(CCl)N1CCC(O)(Cc2ccc(F)cc2)C1` (stereo not given), 0.0199. Take `Cc1cccc(NC(=O)CCl)c1C`: the “log2 ratio” value was -0.347. Then `Cc1ccc(C)c(NC(=O)CCl)c1`, with -0.0407; and `O=C(CCl)NCCc1ccc(F)cc1`, with 0.0919. The result for `Cc1conc1C1CN(C(=O)CCl)C1` reads 0.0369; that for `O=C(CCl)NCc1ccc(N2CCOCC2)c(F)c1`, -0.0355. The result for `CNC(=O)C1CCN(C(=O)CCl)CC1` reads 0.16.

The values are drawn from the supplement of paper PMC11732987, “Enantioselective OTUD7B fragment discovery through chemoproteomics screening and high-throughput optimisation” (Communications Chemistry, 2025).
